Experimental findings from PubChem BioAssay (NCATS) are described below.

Records with an inconclusive call do not appear. Calls of active or inactive are those of the source. Unless noted, calls come from the whole dose curve; as a rule, active = well fitted curve in either direction with a large enough effect (not every such curve was filed as active); inconclusive = small, poorly fitted or top-dose-only effect, or another doubt; inactive = flat fitted curve, though single readings scatter.

Test [1] can be described thus: AP1 Signaling Pathway (AID 357).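 Note: ME-180 reporter cells stimulated with EGF at its EC50 level; % is set by controls: 0 for no effect and ±100 for the full control effect.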 Put shortly:
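A ratiometric CCF4 readout (405 nm excitation; 460 and 530 nm emission) quantified AP-1-driven beta-lactamase in ME-180 cells after 5 h with compound and EC50 EGF; AC50 values were derived for activators and inhibitors.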

Test [2] in a line: NFAT Signaling Pathway (AID 444).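 Note: carbachol stimulus at about its EC50 of 1 µM final; % is set by controls: 0 for no effect and ±100 for the full control effect.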 The conditions noted are these: Jurkat NFAT-bla M1, carbachol, beta-lactamase ratio, 5 h; at 17.2 µM (top of the series) unless noted. Put shortly: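 Read-out: CCF4 FRET ratio (460 nm/530 nm) after 1 h RT dye loading, used for %activity and AC50 from titration series. Cells: Jurkat NFAT-β-lactamase/M1 line, treated with compound plus 1 uM carbachol for 5 h, 37 °C.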

Test [3] is described as follows: Stat Signaling Pathway (AID 446).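 Note: ME-180 cervical cancer cells given 40 pM IL-6 alongside compound; SIE-controlled beta-lactamase reporter measured as 460/530 nm FRET emission ratio; % is set by controls: 0 for no effect and ±100 for the full control effect.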 The method, boiled down:
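ME-180 SIE-bla cells; overnight plating; cpd + IL-6 40 pM, 5 h, 37 C; LiveBLAzer 2.5 h RT; 460/530 nm emission ratio. Normalized to 300 pM IL-6 and 125 nM JAK inhibitor controls.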

Test [4] addresses Glucocorticoid receptor (Homo sapiens) (UniProt P04150). In words: GR-GFP Redistribution (AID 450;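 active = compounds whose dose series gives a full or clear partial fitted curve of increased nuclear translocation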; note: potency is the fitted concentration of half-maximal effect). The conditions noted are these: U2OS GR-GFP nuclear translocation, laser cytometry, 2 h.
For test [5] the target is unchanged. In words: GR-EFC Redistribution (AID 451; calls by dose curve; note: potency is the fitted concentration of half-maximal effect). The conditions noted are these: CHO-K1 GR-EFC translocation, beta-gal luminescence, 2 h. Put shortly:
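Translocation of GR-ED fusion to nuclear EA restores b-gal, read by luminescence after 1 h room-temperature detection. Engineered CHO-K1 biosensor cells, 1,000/well, exposed 2 h at 37 C to titrations up to 46 uM final.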

Test [6] concerns the target Mitogen-activated protein kinase 10 (Mus musculus) (UniProt Q61831). In words: JNK3 AlphaScreen Assay (AID 530).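 Note: kinase came from lysate of stimulated human HepG2 cells; signal reports phosphorylation of biotinylated GST-cJun 1-79 at Ser73 with 10 µM ATP; % is set by controls: 0 for no effect and ±100 for the full control effect.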 Put shortly: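 Room-temperature AlphaScreen kinase assay; pre-activated HepG2 lysate as JNK3 source, biotin-GST-cJun(1-79) substrate, 10 uM ATP, compound 15 min preincubation.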
(In general: Alpha assays give light when donor and acceptor beads are brought close together.)

Test [7] has as its target 3',5'-cyclic-AMP phosphodiesterase 4B (Homo sapiens) (UniProt Q07343). The test can be described thus: qHTS Assay for Inhibitors of PDE-IV (AID 607; active = well fitted activation curve with a large enough effect in the main read-out, with a control signal flat, not every such curve was filed as active; note: % of control where 0% means no effect). The method, boiled down: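 ACTOne HEK293 cells carry a modified cAMP-gated CNG channel and express endogenous PDE4; plated 1000 cells/well, compounds up to 22.9 uM final. Membrane-potential dye fluorescence (ex 535/em 590) was read; parental cells received 10 uM forskolin + 100 uM RO 20-1724.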
A general note: qHTS replaces the single test concentration by a dilution series.

A short description of test [8]: qHTS Assay for Lipid Storage Modulators (AID 1519; calls by dose curve). The note with it: Drosophila S3 cells, BODIPY lipid droplet/cell ratio, laser cytometry, cells loaded with oleic acid; for activity change, negative = inhibition: at 25.7 µM (top of the series). Put shortly: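 Cells seeded at 5,000 per well were treated with compounds over a concentration series and loaded with oleic acid (400 uM, as added). Lipid droplet fluorescence (488 nm excitation, 500-530 nm channel) was read by laser-scanning cytometry and normalized to 20 uM Triacsin C.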

Test [9] concerns the target Ubiquitin carboxyl-terminal hydrolase 1 (Homo sapiens) (UniProt O94782). The test can be described thus: Inhibitors of USP1/UAF1: Pilot qHTS (AID 504865; active = well fitted curve in the direction sought with a large enough effect; an effect the other way counts as inactive or inconclusive;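 note: rhodamine fluorescence freed from ubiquitin-rhodamine substrate followed over time; top concentration of the series differs between compounds; % is set by controls: 0 for no effect and ±100 for the full control effect; nearly all actives have a fitted effect of over 35% in size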). Put shortly:
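Deubiquitinase activity followed as kinetic rhodamine fluorescence release from 150 nM Ub-Rho. 1 nM USP1/UAF1 with compound, after 15 min room-temperature preincubation, in HEPES pH 7.8 buffer containing TCEP, EDTA, BSA and Tween-20.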

For test [10], the target named is ATP-dependent 6-phosphofructokinase (Trypanosoma brucei brucei) (UniProt O15648). In words: qHTS Assay to Find Inhibitors of T. brucei phosphofructokinase: hit validation (AID 492961; active = well fitted curve in the direction sought with a large enough effect; an effect the other way counts as inactive or inconclusive). Put shortly: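 Measures ADP output of PFK (1.25 nM) at 0.1 mM ATP, 0.5 mM F6P, pH 8.0 TEA buffer with 5 mM MgCl2. No-enzyme wells define full inhibition; uninhibited enzyme wells define zero.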

Test [11] addresses Luciferin 4-monooxygenase (Photinus pyralis) (UniProt P08659). The test can be described thus: Biochemical firefly luciferase enzyme assay for NPC (AID 624030; active = well fitted curve in the direction sought with a large enough effect; an effect the other way counts as inactive or inconclusive;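 note: purified P. pyralis luciferase at 10 nM with luciferin and ATP substrate; 0% = DMSO and -100% = full luciferase inhibition by PTC124 control; nearly all actives have a fitted effect of over 70% in size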). Put shortly: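 Direct inhibition of firefly luciferase enzyme (10 nM final, 50 mM Tris Acetate) assessed by luminescence within 5 minutes. Percent activity scaled between DMSO and PTC124 positive control, with concentration-effect curves classified by fit quality and response.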

A short description of test [12]: qHTS profiling for inhibitors of Plasmodium falciparum proliferation (AID 504749; active = well fitted curve in the direction sought with a large enough effect; an effect the other way counts as inactive or inconclusive;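 note: 0% = DMSO vehicle and full inhibition = artemisinin control; nearly all actives have a fitted effect of over 60% in size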). The conditions noted are these: P. falciparum in erythrocytes, SYBR Green DNA, 72 h, at 12.8 µM (top of the series). The method, boiled down: (§1)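 Three-day growth assay of blood-stage parasites in erythrocytes (0.3% parasitemia, 2.5% hematocrit) at 37 C, 5% CO2, quantified by SYBR Green DNA staining after overnight detergent lysis.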

The next test deals with C2A. Described as above. The note with it: P. falciparum in erythrocytes, SYBR Green DNA, 72 h; series mostly up to 12.8 µM. The method, boiled down: as §1
The next test deals with CP191. The description is as above. The note with it: P. falciparum in erythrocytes, SYBR Green DNA, 72 h; series mostly up to 12.8 µM. Put shortly:
as §1

In a further test the test system is CP238. Described as above. The conditions noted are these: P. falciparum in erythrocytes, SYBR Green DNA, 72 h; series mostly up to 12.8 µM. Put shortly: as §1
Another test has as its system CP256. The test is described as above. The note with it: P. falciparum in erythrocytes, SYBR Green DNA, 72 h; series mostly up to 12.8 µM. The method, boiled down: as §1
Another test has as its system FAB9. The test is described as above. The conditions noted are these: P. falciparum in erythrocytes, SYBR Green DNA, 72 h; series mostly up to 12.8 µM. The method, boiled down:
as §1

The next test has as its system JCK. The test is described as above. The conditions noted are these: P. falciparum in erythrocytes, SYBR Green DNA, 72 h; series mostly up to 12.8 µM. Put shortly:
as §1

The test system of another test is SC27B. Described as above. The conditions noted are these: P. falciparum in erythrocytes, SYBR Green DNA, 72 h; series mostly up to 12.8 µM. The method, boiled down:
as §1

Where [13] appears, read: measured here: cell count channel max response.
Setting [14] is: measured here: lipid channel max response.

Chain of Ubiquitin carboxyl-terminal hydrolase 1 (Homo sapiens) (O94782 whole entry, looked up): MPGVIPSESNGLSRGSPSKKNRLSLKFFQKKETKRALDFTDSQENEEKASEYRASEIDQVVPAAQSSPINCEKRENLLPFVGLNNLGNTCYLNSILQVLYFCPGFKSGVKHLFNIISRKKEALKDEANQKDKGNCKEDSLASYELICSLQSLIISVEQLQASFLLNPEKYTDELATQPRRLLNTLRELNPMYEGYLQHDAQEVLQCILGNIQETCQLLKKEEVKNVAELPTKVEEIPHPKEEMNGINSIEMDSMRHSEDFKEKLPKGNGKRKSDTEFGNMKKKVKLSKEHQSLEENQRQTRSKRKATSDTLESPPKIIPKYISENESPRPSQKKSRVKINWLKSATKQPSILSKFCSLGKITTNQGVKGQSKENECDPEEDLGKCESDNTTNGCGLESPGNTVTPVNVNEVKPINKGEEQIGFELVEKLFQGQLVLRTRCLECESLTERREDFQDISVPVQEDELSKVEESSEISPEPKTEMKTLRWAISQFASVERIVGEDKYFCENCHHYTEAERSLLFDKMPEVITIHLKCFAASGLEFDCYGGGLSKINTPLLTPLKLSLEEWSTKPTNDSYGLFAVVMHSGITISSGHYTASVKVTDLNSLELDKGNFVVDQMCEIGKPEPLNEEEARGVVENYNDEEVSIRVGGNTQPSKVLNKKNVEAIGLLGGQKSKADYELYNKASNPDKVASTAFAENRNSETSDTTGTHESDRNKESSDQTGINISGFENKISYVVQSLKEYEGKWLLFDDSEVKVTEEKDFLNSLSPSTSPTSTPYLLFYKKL
Chain of Glucocorticoid receptor (Homo sapiens) (P04150 whole entry, looked up): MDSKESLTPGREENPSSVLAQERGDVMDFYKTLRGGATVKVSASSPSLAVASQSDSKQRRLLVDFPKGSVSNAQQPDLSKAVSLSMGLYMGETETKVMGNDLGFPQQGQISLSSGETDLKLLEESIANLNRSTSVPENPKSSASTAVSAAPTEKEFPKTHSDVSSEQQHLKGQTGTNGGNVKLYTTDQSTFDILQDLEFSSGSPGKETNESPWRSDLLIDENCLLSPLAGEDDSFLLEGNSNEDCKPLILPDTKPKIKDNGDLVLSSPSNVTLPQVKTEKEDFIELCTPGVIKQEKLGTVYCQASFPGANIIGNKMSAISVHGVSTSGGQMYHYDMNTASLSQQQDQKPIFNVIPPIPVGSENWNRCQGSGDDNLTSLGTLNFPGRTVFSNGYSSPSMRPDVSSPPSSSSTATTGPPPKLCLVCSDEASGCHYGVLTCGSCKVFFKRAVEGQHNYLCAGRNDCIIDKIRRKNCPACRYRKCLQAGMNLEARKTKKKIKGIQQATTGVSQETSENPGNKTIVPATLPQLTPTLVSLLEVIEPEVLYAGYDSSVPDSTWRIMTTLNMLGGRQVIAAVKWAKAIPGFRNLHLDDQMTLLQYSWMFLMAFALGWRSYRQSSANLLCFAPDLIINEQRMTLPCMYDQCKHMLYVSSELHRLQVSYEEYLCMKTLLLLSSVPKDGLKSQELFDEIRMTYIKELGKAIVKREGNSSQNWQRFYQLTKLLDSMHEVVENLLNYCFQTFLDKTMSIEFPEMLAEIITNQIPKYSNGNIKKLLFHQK
Chain of 3',5'-cyclic-AMP phosphodiesterase 4B (Homo sapiens) (Q07343 whole entry, looked up): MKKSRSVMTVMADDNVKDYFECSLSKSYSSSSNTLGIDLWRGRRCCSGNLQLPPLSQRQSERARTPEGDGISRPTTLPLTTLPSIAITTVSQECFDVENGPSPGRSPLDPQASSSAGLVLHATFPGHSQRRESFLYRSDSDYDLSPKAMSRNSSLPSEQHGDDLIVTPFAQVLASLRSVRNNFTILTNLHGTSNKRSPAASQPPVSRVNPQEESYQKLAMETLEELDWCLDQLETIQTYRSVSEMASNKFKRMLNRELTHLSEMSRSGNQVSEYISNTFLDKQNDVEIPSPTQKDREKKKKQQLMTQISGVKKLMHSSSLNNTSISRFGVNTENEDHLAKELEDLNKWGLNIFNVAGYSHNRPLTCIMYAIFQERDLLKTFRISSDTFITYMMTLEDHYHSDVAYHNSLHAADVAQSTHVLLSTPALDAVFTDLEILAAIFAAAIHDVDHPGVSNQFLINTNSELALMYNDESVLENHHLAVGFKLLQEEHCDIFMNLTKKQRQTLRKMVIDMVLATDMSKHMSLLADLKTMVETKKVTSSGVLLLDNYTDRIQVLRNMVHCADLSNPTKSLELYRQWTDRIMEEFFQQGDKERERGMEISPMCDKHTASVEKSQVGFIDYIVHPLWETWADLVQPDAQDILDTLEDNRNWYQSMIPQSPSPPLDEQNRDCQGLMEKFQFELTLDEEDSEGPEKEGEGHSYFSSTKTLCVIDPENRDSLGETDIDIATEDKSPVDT
Chain of Luciferin 4-monooxygenase (Photinus pyralis) (P08659 whole entry, looked up): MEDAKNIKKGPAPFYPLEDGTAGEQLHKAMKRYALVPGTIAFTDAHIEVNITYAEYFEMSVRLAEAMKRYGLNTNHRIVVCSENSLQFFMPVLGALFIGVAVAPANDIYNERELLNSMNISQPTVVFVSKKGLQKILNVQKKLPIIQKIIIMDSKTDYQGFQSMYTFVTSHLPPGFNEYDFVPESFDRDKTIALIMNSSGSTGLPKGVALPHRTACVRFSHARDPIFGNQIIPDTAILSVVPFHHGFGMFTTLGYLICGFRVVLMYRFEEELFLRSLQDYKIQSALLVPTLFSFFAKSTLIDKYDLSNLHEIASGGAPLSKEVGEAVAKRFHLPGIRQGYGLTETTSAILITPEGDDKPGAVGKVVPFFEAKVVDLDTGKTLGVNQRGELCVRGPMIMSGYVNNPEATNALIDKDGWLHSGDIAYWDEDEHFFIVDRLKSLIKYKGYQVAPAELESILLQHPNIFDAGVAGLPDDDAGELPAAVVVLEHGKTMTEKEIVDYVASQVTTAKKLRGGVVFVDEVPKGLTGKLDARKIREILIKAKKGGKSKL
Chain of ATP-dependent 6-phosphofructokinase (Trypanosoma brucei brucei) (O15648 whole entry, looked up): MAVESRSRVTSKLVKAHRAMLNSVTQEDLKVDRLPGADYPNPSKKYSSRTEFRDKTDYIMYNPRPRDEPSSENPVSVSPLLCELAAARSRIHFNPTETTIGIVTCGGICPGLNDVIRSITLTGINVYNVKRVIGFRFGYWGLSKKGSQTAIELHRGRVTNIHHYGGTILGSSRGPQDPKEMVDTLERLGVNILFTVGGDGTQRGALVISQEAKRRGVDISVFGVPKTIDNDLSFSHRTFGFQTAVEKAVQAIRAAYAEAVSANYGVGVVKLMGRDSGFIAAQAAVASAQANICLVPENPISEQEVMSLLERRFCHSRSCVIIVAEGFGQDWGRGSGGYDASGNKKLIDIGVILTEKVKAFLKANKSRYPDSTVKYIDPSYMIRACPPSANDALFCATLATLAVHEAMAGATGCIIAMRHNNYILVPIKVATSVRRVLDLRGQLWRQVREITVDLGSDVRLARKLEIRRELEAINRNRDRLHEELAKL

Take `C[C@@H]1[C@H](C)CC[C@@]2(C(=O)O[C@H]3O[C@@H](CO[C@H]4O[C@@H](CO)[C@@H](O[C@H]5O[C@@H](C)[C@@H](O)[C@@H](O)[C@@H]5O)[C@@H](O)[C@@H]4O)[C@@H](O)[C@@H](O)[C@@H]3O)CC[C@]3(C)C(=CC[C@H]4[C@@]5(C)C[C@@H](O)[C@@H](O)[C@](C)(CO)[C@@H]5CC[C@@]43C)[C@@H]12`: the call in test [1], in test [3] and in test [7] was inactive. For the same compound, the activity change, negative = inhibition in test [2] was -1.63% (inactive); in [8], -3.24% (inactive). Besides, the Potency in [4] and in [5] was > 20.6 µM (inactive) each time. Moreover, the Potency entry in test [6] and in test [9] was “inactive” in each case. Moreover, the figures for the max response in test [8] (setting [13]) and in test [8] (setting [14]) were -4% and -10.2%, respectively.

Consider `C[C@@H]1C[C@H]2[C@@H]3C[C@H](F)C4=CC(=O)C=C[C@@]4(C)[C@]3(F)[C@H](O)C[C@]2(C)[C@@]1(O)C(=O)CO`, for which the compound was called inactive in [1], in test [3] and in test [10]. Further, the activity change, negative = inhibition was 2.6% (inactive) in test [2] and -2.8% (inactive) in test [8]. Besides, the Potency entry (in test [6]; in test [9]; in test [11]; with C2A; with CP191; in the test on CP238) was “inactive” each time. The Potency entry with CP256, with FAB9, with JCK and in the test with SC27B was “inactive” each time. The max response in test [8] (setting [13]) is 0.642%; in test [8] (setting [14]), -3.99%. Also, the activity, negative = inhibition in [12] (parasite line A) was 7.34% (inactive); in test [12] (parasite line B), -3.91% (inactive).

Regarding `CN1CCCN=C1/C=C\c1cccs1`, the compound was called inactive in test [1], in test [3] and in test [7]. Further, the values for the activity change, negative = inhibition in test [2] and in [8] were -25.3% (inactive) and 0.765% (inactive), respectively. In addition, the Potency in [4] and in [5] was > 20.6 µM (inactive) throughout. Besides, the Potency entry in test [6] and in test [11] was “inactive” in each case. For the same compound, the max response in [8] (setting [13]) was -6.05%; in test [8] (setting [14]) it was -6.06%.

Turning to `CC1(C)S[C@@H]2[C@H](NC(=O)[C@@H](N)c3ccc(O)cc3)C(=O)N2[C@H]1C(=O)O`, the compound was called inactive in test [1], in test [3] and in [7]. The activity change, negative = inhibition in test [2] is -4.29% (inactive); in [8], -0.615% (inactive). The Potency result in test [6] and in [9] was “inactive” each time. The max response in test [8] (setting [13]) is -7.54%; in test [8] (setting [14]) it was -10.4%.

As to `COc1cc(OC)c2c(c1Cl)O[C@@]1(C2=O)[C@H](C)CC(=O)C[C@@H]1OC`, the result in [1] and in test [3] was inactive. The figures for the activity change, negative = inhibition in test [2] and in test [8] were -1.63% (inactive) and -1.85% (inactive), respectively. Also, the Potency in test [5] is > 20.6 µM (inactive). Moreover, the Potency entry in test [6] and in test [9] was “inactive” in each case. Further, the results for the max response in test [8] (setting [13]) and in test [8] (setting [14]) were -13.8% and -15.1%, respectively.

With `C[N+]1(C)CCC[C@H]1C(=O)[O-]`, the compound was called inactive in [1], in [3] and in [7]. Further, the activity change, negative = inhibition was -2.21% (inactive) in test [2] and -1.16% (inactive) in [8]. Moreover, the Potency in test [4] and in test [5] was > 20.6 µM (inactive) in each case. Moreover, the Potency entry in test [6] is “inactive”. Moreover, the max response in [8] (setting [13]) was 6.12%; in test [8] (setting [14]) it was 4.64%.

For `S=C(NC1CCCCC1)N1CCC([C@H]2C=NC=N2)CC1`, the outcome in test [1], in test [3] and in test [7] was inactive. Besides, the results for the activity change, negative = inhibition in test [2] and in [8] were -11% (inactive) and 2.27% (inactive), respectively. The Potency in test [4] and in test [5] was > 20.6 µM (inactive) in each case. Moreover, the Potency result in [6] and in test [9] was “inactive” in each case. Besides, the max response in test [8] (setting [13]) was -0.275%; in test [8] (setting [14]) it was 2.69%.
